The structures appear in SMILES notation. The panel holds about 79,000 compounds, 15% with a hit somewhere; the sample as a whole holds those more often. Values without a mark were called inactive. Active and inactive are the calls of the source. Cut-off read from the data, not from the text of the source: active = growth inhibition above about 70%; inactive = the rest.

One experiment in a line: NCI Yeast Anticancer Drug Screen. Data for the sgs1 mgt1 strain (AID 161).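 Note: 0% = growth of cultures given vehicle only.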 Particulars: S. cerevisiae sgs1 mgt1 strain, at 50.0 µM, hits give high values. An outline of the steps: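 Test agents were incubated with a DNA-repair-mutant yeast strain. Growth was then read and compared against vehicle-treated controls.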
With `CN1C/C(=C/c2ccc(N(C)C)cc2)C(=O)/C(=C/c2ccc(N(C)C)cc2)C1`, the growth inhibition is -16.9%.

For `CCOC(=O)c1nc2ccccc2nc1NCc1ccc(Cl)cc1Cl`, the growth inhibition was -24.7%. For `N#CC(C#N)=Cn1c(=S)[nH]c2ccc([N+](=O)[O-])cc21`, the growth inhibition is 2.75%.

`Cn1c(=O)c2nc3c(=O)n(C)c(=O)n(CC(N)=O)c3nc2n(C)c1=O`: the growth inhibition was 14.9%. The same measure, in the same setting: in the case of `CCOC(=O)C(Cc1ccc(N=NN(C)C)cc1)NC(=O)CC1c2ccccc2-c2ccccc21` (centres undefined) it was 20.7%. Same read-out and setting: in the case of `[Cu+2].[Cu+2].[O-]c1ccccc1C=Nc1ccccc1[O-].[O-]c1ccccc1C=Nc1ccccc1[O-]` it was -1.2%; in that of `NC(C1SCCS1)C(O)C(O)C(O)CO` (centres undefined), -1.9%. The same measure, in the same setting: in the case of `NS(=O)(=O)c1nc(S(=O)(=O)O)c2[nH]cnc2n1` it was -6.75%; in that of `COc1cc(C=O)c([N+](=O)[O-])cc1OC`, 18.2%; in that of `CC(NC(=O)C(C)NC(=O)C(N)CCP(C)(=O)O)C(=O)O` (centres undefined), -15.2%. `Cc1c[n+]([O-])cc(C)c1N=Nc1ccc(N(C)C)cc1`: the growth inhibition is -7.95%.

For `C[n+]1ccccc1C(=O)O`, the growth inhibition is 50.4%.

As for `CC(O)CNCc1ccc(N(C)C)cc1` (centres undefined), the growth inhibition is 6.8%. Same read-out and setting: in the case of `CC(=O)Nc1cc2c(cc1C=O)OCO2` it was -0.6%; in that of `COc1cccc(C2c3cc4c(cc3OC(N3CCCCC3)C2C)OCO4)c1OC` (centres undefined), 46.4%; in that of `COC(=O)c1ccc(SCCC(=O)CNc2nc(N)nc(N)c2[N+](=O)[O-])cc1`, 17.6%.

In the case of `Nc1ccccc1C(F)(F)F`, the growth inhibition is 1.2%. With `O=C(O)CCC1CCCO1` (centres undefined), the growth inhibition was -9.3%. Turning to `C=C1C(=O)O[C@H]2[C@H]1CC(=O)/C(C)=C/CC[C@@]1(C)O[C@@H]21`, the growth inhibition was 32.8%. Same read-out and setting: in the case of `CCOC(=O)c1c(C)[nH]c(=S)c(C#N)c1-c1cccc2ccccc12` it was 38%; in that of `O=C1c2ccccc2C(=O)c2c1cc1c(c2O)OCO1`, 20.1%. Still for that read-out and setting: in the case of `Cc1cc2c(C(C)C)c(O)c(O)c(C=Nc3cccc(O)c3)c2c(O)c1-c1c(C)cc2c(C(C)C)c(O)c(O)c(C=Nc3cccc(O)c3)c2c1O` it was 44%; in that of `c1ccc2c[n+](CCCC[n+]3ccc4ccccc4c3)ccc2c1`, 22.4%; in that of `CC1C(C)C1(c1ccccc1)C(C)(C)O` (centres undefined), 1.3%. Take `CCOC(=O)C(CSC(=O)c1ccccc1)NC(=O)OCc1ccccc1` (centres undefined): the growth inhibition is 21.2%. Same read-out and setting: in the case of `CC1=CC(C)(C)NC(=S)N1c1cccc2c(S(=O)(=O)O)cccc12` it was -11.2%. Still for that read-out and setting: in the case of `CCOc1ccccc1C=C1c2ccccc2C(=O)c2ccccc21` it was -3.6%; in that of `CN(C)C=Nc1cc2c(cc1Br)-c1ccccc1C2=O`, 4.4%; in that of `CCOC(=S)SCCSC`, -1.45%.

Turning to `CC(=O)N(c1ccc(F)c(F)c1)c1ccc(F)c(F)c1`, the growth inhibition is -0.9%. On to `CSc1nc2c(c(=O)n1C)N=C(c1ccc(Cl)cc1)CC(c1ccccc1)N2` (centres undefined), for which the growth inhibition is -5.6%. The same measure, in the same setting: in the case of `CCC1=NO[C@@H](C(=O)OCc2ccccc2)[C@H]1C` it was -7.2%; in that of `CC1CCC2(CC1)CC(=O)N(N1CCCCC1)C2=O` (centres undefined), 26.8%; in that of `OC1(c2ccccc2)CCN(C/C=C/c2ccccc2Cl)CC1`, 70.1% (active). Same read-out and setting: in the case of `Cn1c2ccccc2c(=O)c2cc(NC(=O)CCCCCCCC(=O)Nc3ccc4c(c3)c(=O)c3ccccc3n4C)ccc21` it was -10.7%; in that of `CCCCNC(=O)c1cccc(OC)c1OC`, 4.3%.

For `O=C(O)CCS.[Cu+2]`, the growth inhibition was -9.05%. On to `CCCCCCCCn1nnnc1N`, for which the growth inhibition is 1.45%. On to `CCOC(=O)NC1CCc2ccccc2C1` (centres undefined), for which the growth inhibition was 4%.

The next experiment in a line: NCI Yeast Anticancer Drug Screen. Data for the cln2 rad14 strain (AID 165).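 Note: 0% = growth equal to vehicle treated cultures.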 The note with it: S. cerevisiae cln2 rad14 strain, at 50.0 µM, hits give high values. An outline of the steps:
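cln2 rad14 yeast strain; compound exposure; growth inhibition read vs vehicle controls.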
In the case of `CN1C/C(=C/c2ccc(N(C)C)cc2)C(=O)/C(=C/c2ccc(N(C)C)cc2)C1`, the growth inhibition is -5.3%. `CCOC(=O)c1nc2ccccc2nc1NCc1ccc(Cl)cc1Cl`: the growth inhibition was 8%.

With `N#CC(C#N)=Cn1c(=S)[nH]c2ccc([N+](=O)[O-])cc21`, the growth inhibition is 20.8%.

As to `Cn1c(=O)c2nc3c(=O)n(C)c(=O)n(CC(N)=O)c3nc2n(C)c1=O`, the growth inhibition was 26.2%. Same read-out and setting: in the case of `CCOC(=O)C(Cc1ccc(N=NN(C)C)cc1)NC(=O)CC1c2ccccc2-c2ccccc21` (centres undefined) it was -6.25%.

Turning to `[Cu+2].[Cu+2].[O-]c1ccccc1C=Nc1ccccc1[O-].[O-]c1ccccc1C=Nc1ccccc1[O-]`, the growth inhibition is 16.9%. Same read-out and setting: in the case of `NC(C1SCCS1)C(O)C(O)C(O)CO` (centres undefined) it was -3.7%; in that of `NS(=O)(=O)c1nc(S(=O)(=O)O)c2[nH]cnc2n1`, -4.2%; in that of `COc1cc(C=O)c([N+](=O)[O-])cc1OC`, 20.9%.

In the case of `CC(NC(=O)C(C)NC(=O)C(N)CCP(C)(=O)O)C(=O)O` (centres undefined), the growth inhibition was -8.2%. With `Cc1c[n+]([O-])cc(C)c1N=Nc1ccc(N(C)C)cc1`, the growth inhibition was 11.1%.

For `C[n+]1ccccc1C(=O)O`, the growth inhibition is 26.6%. On the same count and under the same terms, in the case of `CC(O)CNCc1ccc(N(C)C)cc1` (centres undefined) it was -8.85%; in that of `CC(=O)Nc1cc2c(cc1C=O)OCO2`, -32.3%; in that of `COc1cccc(C2c3cc4c(cc3OC(N3CCCCC3)C2C)OCO4)c1OC` (centres undefined), 19.8%.

With `COC(=O)c1ccc(SCCC(=O)CNc2nc(N)nc(N)c2[N+](=O)[O-])cc1`, the growth inhibition is 22.3%. The same measure, in the same setting: in the case of `Nc1ccccc1C(F)(F)F` it was 4.1%.

Take `O=C(O)CCC1CCCO1` (centres undefined): the growth inhibition was 10.2%. Still for that read-out and setting: in the case of `C=C1C(=O)O[C@H]2[C@H]1CC(=O)/C(C)=C/CC[C@@]1(C)O[C@@H]21` it was 21.4%; in that of `CCOC(=O)c1c(C)[nH]c(=S)c(C#N)c1-c1cccc2ccccc12`, -12.6%. The same measure, in the same setting: in the case of `O=C1c2ccccc2C(=O)c2c1cc1c(c2O)OCO1` it was -10.2%. Same read-out and setting: in the case of `Cc1cc2c(C(C)C)c(O)c(O)c(C=Nc3cccc(O)c3)c2c(O)c1-c1c(C)cc2c(C(C)C)c(O)c(O)c(C=Nc3cccc(O)c3)c2c1O` it was 46.1%; in that of `c1ccc2c[n+](CCCC[n+]3ccc4ccccc4c3)ccc2c1`, 12.4%. Turning to `CC1CCC2C(C)C3C(CC4C5CC=C6CC(O)CCC6(C)C5CCC43COC(=O)c3ccccc3)N2C1` (centres undefined), the growth inhibition is 21.4%. For the molecule `CC1C(C)C1(c1ccccc1)C(C)(C)O` (centres undefined), the growth inhibition is 16.9%. On the same count and under the same terms, in the case of `CCOC(=O)C(CSC(=O)c1ccccc1)NC(=O)OCc1ccccc1` (centres undefined) it was -29.6%. As for `CC1=CC(C)(C)NC(=S)N1c1cccc2c(S(=O)(=O)O)cccc12`, the growth inhibition is -32.3%.

Regarding `CCOc1ccccc1C=C1c2ccccc2C(=O)c2ccccc21`, the growth inhibition is -21.6%. Regarding `CN(C)C=Nc1cc2c(cc1Br)-c1ccccc1C2=O`, the growth inhibition is -0.45%.

As for `CCOC(=S)SCCSC`, the growth inhibition is 4.35%. `CC(=O)N(c1ccc(F)c(F)c1)c1ccc(F)c(F)c1`: the growth inhibition was 1.5%. Regarding `CSc1nc2c(c(=O)n1C)N=C(c1ccc(Cl)cc1)CC(c1ccccc1)N2` (centres undefined), the growth inhibition was 11.4%. The same measure, in the same setting: in the case of `CCC1=NO[C@@H](C(=O)OCc2ccccc2)[C@H]1C` it was -29.2%; in that of `CC1CCC2(CC1)CC(=O)N(N1CCCCC1)C2=O` (centres undefined), 17.1%. In the case of `OC1(c2ccccc2)CCN(C/C=C/c2ccccc2Cl)CC1`, the growth inhibition is 77.1% (active). On to `Cn1c2ccccc2c(=O)c2cc(NC(=O)CCCCCCCC(=O)Nc3ccc4c(c3)c(=O)c3ccccc3n4C)ccc21`, for which the growth inhibition was -12.6%.

On to `CCCCNC(=O)c1cccc(OC)c1OC`, for which the growth inhibition was 2.35%. Consider `O=C(O)CCS.[Cu+2]`, for which the growth inhibition is -10.7%.

Regarding `CCCCCCCCn1nnnc1N`, the growth inhibition is 0.5%.

As to `CCOC(=O)NC1CCc2ccccc2C1` (centres undefined), the growth inhibition is -13.9%.

(Values after PubChem BioAssay (NCI).)
